These results are taken from ChEMBL document CHEMBL3433997, “St. Jude Leishmania screening dataset” (2016).

As a reminder, the inhibition is the drop in the measured response relative to a control, in per cent.

The target in one test is Hexose transporter 1 (Plasmodium falciparum) (UniProt O97467). The test is described as follows: ST_JUDE_LEISH: Cytotoxicity at 2uM final concentration against transgenic Leishmania Mexicana promastigotes LmPfHT that are glucose transport deficient and complemented with the Plasmodium falciparum hexose transporter. Activity is measured by DNA content using SYBR green in vitro. The format is functional.
In the case of `CCN(CCCN1CCCCC1)c1cc(C)nc(Nc2ccc(C)c(C)c2)n1`, the inhibition was found to be 5.75%.
Still for that read-out and setting: with `C=CCn1c(Sc2ccc(C#N)c([N+](=O)[O-])c2)nnc1-c1ccc(Cl)cc1` the figure was 5.18%; with `CC(C)COc1ccc(Cl)cc1Cc1nc(-c2nc3ccc(CN(C)C)cc3[nH]2)co1`, 4.73%; with `COc1cc(C(F)(F)F)c2cc(CNCCCNc3nc4ccccc4[nH]3)[nH]c2c1`, 2.11%.
On the same count and under the same terms, with `COc1ccc2c(N/N=C/c3cccc([N+](=O)[O-])c3)cc(C)nc2c1` the figure was 4.05%; with `COc1ccc2[nH]ccc(=NN=Cc3ccc(Cl)cc3)c2c1`, 3.19%.
The same measure, in the same setting: then `O=C(NCCc1ccccc1)N(Cc1ccccc1-c1cccc(CNCCc2ccccc2)c1)C1CCN(Cc2ccccc2)CC1`, with 1.06%; and `Cc1ccccc1C1CCN(C2CCC(NC(=O)/C=C/c3cc(F)ccc3C(F)(F)F)CC2)CC1` (stereo not drawn), with -0.94%; and `CCOC(=O)CN1Cc2cc(NCc3ccc4ccc5nc(C)[nH]c(=O)c5c4c3)ccc2C1=O`, with 1.98%.
On to `CN(C)Cc1ccc(-c2cccc(Nc3nccc(NCC(O)c4ccccc4)n3)c2)cc1` (stereo not drawn), for which the inhibition came out at 1.38%.
Still for that read-out and setting: with `O=c1c(NCCCN(Cc2ccc(F)cc2)c2ccccn2)c(NCc2ccncc2)c1=O` the figure was 3.53%.
On the same count and under the same terms, with `COc1ccccc1-c1cccc2c(NC(=O)Nc3ccc4nccc(N5CCN(C)CC5)c4c3)ccnc12` the figure was 2.74%.
The same measure, in the same setting: then `CCOc1cccc(C2c3c(oc4ccccc4c3=O)C(=O)N2CCN(CC)CC)c1` (stereo not drawn), with 2.93%; and `NC(=O)c1cccc(Nc2nccc(Nc3ccc4[nH]c(-c5ccccc5)cc4c3)n2)c1`, with 0.57%; and `COc1ccc(CNCCc2cccs2)cc1-c1ccc(S(=O)(=O)NCCN2CCCC2)cc1`, with 5.79%.
Regarding `N#Cc1cccc(C(O)C2CN(CCC3CCCCC3)CCC2(O)c2ccccc2)c1` (stereo not drawn), the inhibition is -0.13%.
Regarding `CCCNC(=O)C1Cc2c([nH]c3cc(Br)ccc23)C2(CCN(CCc3ccccc3)CC2)N1` (stereo not drawn), the inhibition turned out to be 1.9%.
The same measure, in the same setting: with `CCc1c(C)c2ccc3c(c2oc1=O)CN(CCc1ccc(F)cc1)CO3` the figure was 6.16%; with `CC(C)N1CCN(C(CN2CCN(CCCOc3ccc(-c4ccccc4)cc3)CC2)c2ccc(F)cc2)CC1` (stereo not drawn), 32%.
Still for that read-out and setting: then `Cc1cccc(OCC(=O)Nc2cccc(NC(=O)COc3cccc(C)c3)n2)c1`, with 1.55%; and `CCc1ccccc1N1CCN(CCCC(=O)c2ccc(NC(=O)c3ccc(Cl)cc3)cc2)CC1`, with 3.75%.
The same measure, in the same setting: with `C[C@@H](Nc1nc(NCc2ccccc2)c2sccc2n1)c1ccccc1` the figure was 22.3%; with `CC(C)C[C@H](Nc1ccc(C#N)c2ccccc12)C(=O)NC(C)(C)C12CC3CC(CC(C3)C1)C2`, 5.78%.
As for `CCOc1cc(C(=O)N[C@@H](Cc2ccccc2)[C@H](O)CNCc2cc(OC)cc(OC)c2)cc(N2CCCCS2(=O)=O)c1`, the inhibition is -0.68%.
Same read-out and setting: with `COc1cc2c(cc1OC)C(c1ccc(Br)cc1)CN(C)CC2` (stereo not drawn) the figure was 4.21%; with `Cc1cccc2nc(-c3cccc(-c4cccc(NC(=O)c5cn(C)c(=O)n5C)c4)c3)[nH]c12`, 1.44%; with `COc1cc(OC)cc(-c2nn(-c3ccc([N+](=O)[O-])cc3C#N)c(=S)n2CC2CCCO2)c1` (stereo not drawn), 1.07%.
As for `O=C(NC1CCCCC1)N(Cc1ccc(-c2cccc(CNCc3ccc4c(c3)OCO4)c2)cc1)C1CCN(Cc2ccccc2)CC1`, the inhibition is 1.74%.
Take `COc1ccc(Nc2nc(NC3CCN(C)CC3)cc(-c3ccc(OC)cc3)n2)cc1`: the inhibition was 2.61%.
Same read-out and setting: with `COc1ccc(N2CCN(C(CNC(=O)C3CCCCC3)c3ccc4c(c3)OCO4)CC2)cc1` (stereo not drawn) the figure was 4.28%; with `CCOC(=O)c1cnc2c(OC)cc(OC)c(Cl)c2c1Nc1cccc(C)c1`, 8.66%; with `O=C(c1ccc(Cl)cc1Cl)N1CCCC(C(F)(F)F)C1` (stereo not drawn), 11.4%.
Take `CCN(Cc1ccc(-c2ccc(C(F)(F)F)cc2)cc1)C(=O)Cn1c(SCc2cccc(F)c2F)cc(=O)c2cc(CN3CCCCC3)ccc21`: the inhibition worked out at 0.7%.
The same measure, in the same setting: with `C=CCn1c(=N)c(C(=O)NCc2ccc(F)cc2)cc2c(=O)n3cccc(C)c3nc21` the figure was 3.45%; with `CC1=C(C(=O)Nc2ccc(Cl)cc2)C(c2ccncc2)n2nc(C(F)(F)F)nc2N1` (stereo not drawn), 2.96%.
On to `CCN(CCCN1CCCCC1)c1cc(C)nc(Nc2ccc(C)cc2C(F)(F)F)n1`, for which the inhibition amounted to 0.39%.
Turning to `Cc1cc(N2CCN(C3CCCCC3)CC2)nc2cccc(O)c12`, the inhibition was -0.66%.
Turning to `O=C(/C=C/c1ccc(Cl)c(Cl)c1)NCCCCCN1CCCN(C(=O)Nc2ccc(Cl)cc2)CC1`, the inhibition was -0.48%.
The same measure, in the same setting: with `CC(C)c1ccc(CN2CCCCC(NC(=O)c3cc(-c4ccccc4Cl)cs3)C2)cc1` (stereo not drawn) the figure was -1.98%.

For another test, the target named is Glucose transporter (Leishmania mexicana) (UniProt O61059). Nature of the test: ST_JUDE_LEISH: Cytotoxicity at 2uM final concentration against transgenic Leishmania Mexicana promastigotes LmGT2 that are glucose transport deficient and complemented with the L. Mexicana glucose transporter 2. Activity is measured by DNA content using SYBR green in vitro. The format is functional.
Turning to `CCN(CCCN1CCCCC1)c1cc(C)nc(Nc2ccc(C)c(C)c2)n1`, the inhibition was found to be 4.45%.
The same measure, in the same setting: with `C=CCn1c(Sc2ccc(C#N)c([N+](=O)[O-])c2)nnc1-c1ccc(Cl)cc1` the figure was 2.18%.
Same read-out and setting: then `CC(C)COc1ccc(Cl)cc1Cc1nc(-c2nc3ccc(CN(C)C)cc3[nH]2)co1`, with 4.57%.
For the compound `COc1cc(C(F)(F)F)c2cc(CNCCCNc3nc4ccccc4[nH]3)[nH]c2c1`, the inhibition is 2.95%.
Same read-out and setting: then `COc1ccc2c(N/N=C/c3cccc([N+](=O)[O-])c3)cc(C)nc2c1`, with 0.63%; and `COc1ccc2[nH]ccc(=NN=Cc3ccc(Cl)cc3)c2c1`, with 0.32%; and `O=C(NCCc1ccccc1)N(Cc1ccccc1-c1cccc(CNCCc2ccccc2)c1)C1CCN(Cc2ccccc2)CC1`, with 5.48%.
Turning to `Cc1ccccc1C1CCN(C2CCC(NC(=O)/C=C/c3cc(F)ccc3C(F)(F)F)CC2)CC1` (stereo not drawn), the inhibition stood at 1.99%.
Regarding `CCOC(=O)CN1Cc2cc(NCc3ccc4ccc5nc(C)[nH]c(=O)c5c4c3)ccc2C1=O`, the inhibition was -0.88%.
Same read-out and setting: then `CN(C)Cc1ccc(-c2cccc(Nc3nccc(NCC(O)c4ccccc4)n3)c2)cc1` (stereo not drawn), with 0.25%.
The same measure, in the same setting: then `O=c1c(NCCCN(Cc2ccc(F)cc2)c2ccccn2)c(NCc2ccncc2)c1=O`, with 5.17%.
The same measure, in the same setting: then `COc1ccccc1-c1cccc2c(NC(=O)Nc3ccc4nccc(N5CCN(C)CC5)c4c3)ccnc12`, with 2.18%.
Take `CCOc1cccc(C2c3c(oc4ccccc4c3=O)C(=O)N2CCN(CC)CC)c1` (stereo not drawn): the inhibition was determined as 3.34%.
In the case of `NC(=O)c1cccc(Nc2nccc(Nc3ccc4[nH]c(-c5ccccc5)cc4c3)n2)c1`, the inhibition worked out at 1.6%.
Same read-out and setting: then `COc1ccc(CNCCc2cccs2)cc1-c1ccc(S(=O)(=O)NCCN2CCCC2)cc1`, with 2.85%; and `N#Cc1cccc(C(O)C2CN(CCC3CCCCC3)CCC2(O)c2ccccc2)c1` (stereo not drawn), with 2.48%; and `CCCNC(=O)C1Cc2c([nH]c3cc(Br)ccc23)C2(CCN(CCc3ccccc3)CC2)N1` (stereo not drawn), with 1.75%.
Take `CCc1c(C)c2ccc3c(c2oc1=O)CN(CCc1ccc(F)cc1)CO3`: the inhibition is 5.28%.
Same read-out and setting: then `CC(C)N1CCN(C(CN2CCN(CCCOc3ccc(-c4ccccc4)cc3)CC2)c2ccc(F)cc2)CC1` (stereo not drawn), with 103%; and `Cc1cccc(OCC(=O)Nc2cccc(NC(=O)COc3cccc(C)c3)n2)c1`, with 1.64%; and `CCc1ccccc1N1CCN(CCCC(=O)c2ccc(NC(=O)c3ccc(Cl)cc3)cc2)CC1`, with 4.09%.
As to `C[C@@H](Nc1nc(NCc2ccccc2)c2sccc2n1)c1ccccc1`, the inhibition was found to be 8.39%.
Same read-out and setting: with `CC(C)C[C@H](Nc1ccc(C#N)c2ccccc12)C(=O)NC(C)(C)C12CC3CC(CC(C3)C1)C2` the figure was 2.11%; with `CCOc1cc(C(=O)N[C@@H](Cc2ccccc2)[C@H](O)CNCc2cc(OC)cc(OC)c2)cc(N2CCCCS2(=O)=O)c1`, -1.52%; with `COc1cc2c(cc1OC)C(c1ccc(Br)cc1)CN(C)CC2` (stereo not drawn), 4.35%.
`Cc1cccc2nc(-c3cccc(-c4cccc(NC(=O)c5cn(C)c(=O)n5C)c4)c3)[nH]c12`: the inhibition is -0.64%.
Turning to `COc1cc(OC)cc(-c2nn(-c3ccc([N+](=O)[O-])cc3C#N)c(=S)n2CC2CCCO2)c1` (stereo not drawn), the inhibition is -7.78%.
`O=C(NC1CCCCC1)N(Cc1ccc(-c2cccc(CNCc3ccc4c(c3)OCO4)c2)cc1)C1CCN(Cc2ccccc2)CC1`: the inhibition is 0.81%.
Still for that read-out and setting: with `COc1ccc(Nc2nc(NC3CCN(C)CC3)cc(-c3ccc(OC)cc3)n2)cc1` the figure was 2.87%; with `COc1ccc(N2CCN(C(CNC(=O)C3CCCCC3)c3ccc4c(c3)OCO4)CC2)cc1` (stereo not drawn), 4.35%; with `CCOC(=O)c1cnc2c(OC)cc(OC)c(Cl)c2c1Nc1cccc(C)c1`, 4.43%.
For `O=C(c1ccc(Cl)cc1Cl)N1CCCC(C(F)(F)F)C1` (stereo not drawn), the inhibition amounted to 10.3%.
Regarding `CCN(Cc1ccc(-c2ccc(C(F)(F)F)cc2)cc1)C(=O)Cn1c(SCc2cccc(F)c2F)cc(=O)c2cc(CN3CCCCC3)ccc21`, the inhibition came to 5.02%.
As for `C=CCn1c(=N)c(C(=O)NCc2ccc(F)cc2)cc2c(=O)n3cccc(C)c3nc21`, the inhibition was 2.22%.
With `CC1=C(C(=O)Nc2ccc(Cl)cc2)C(c2ccncc2)n2nc(C(F)(F)F)nc2N1` (stereo not drawn), the inhibition is -2.29%.
In the case of `CCN(CCCN1CCCCC1)c1cc(C)nc(Nc2ccc(C)cc2C(F)(F)F)n1`, the inhibition was -1.54%.
For `Cc1cc(N2CCN(C3CCCCC3)CC2)nc2cccc(O)c12`, the inhibition came out at 0.33%.
Regarding `O=C(/C=C/c1ccc(Cl)c(Cl)c1)NCCCCCN1CCCN(C(=O)Nc2ccc(Cl)cc2)CC1`, the inhibition was 0.01%.
On the same count and under the same terms, with `CC(C)c1ccc(CN2CCCCC(NC(=O)c3cc(-c4ccccc4Cl)cs3)C2)cc1` (stereo not drawn) the figure was -4.09%.
